# Data reported in PubChem BioAssay (NCATS).
# Values joined by “and” are separate entries in the source; they are usually repeats but may differ in a detail not shown here. Equal entries are not always repeated. Inconclusive results are not listed. Active and inactive are the calls of the source. Calls come from the whole dose curve; as a rule, active = well fitted curve in the direction sought with a large enough effect; inconclusive = small, poorly fitted or top-dose-only effect, or another doubt; inactive = no such curve, though single readings can be large; an effect the other way counts as inactive or inconclusive.
# Columns and labels:
# [1] = Primary qHTS for inhibitors of nuclear receptor binding SET domain protein 2 (NSD2) in an isogenic RCH-ACV NSD2 p.E1099K mutant (9B) (AID 1645876); note: nearly all actives have a fitted effect of over 70% in size; note: potency is the fitted concentration of half-maximal effect
# [2] = Primary qHTS for inhibitors of nuclear receptor binding SET domain protein 2 (NSD2) in an RCH-ACV wild type WT cells (2C) (AID 1645877); note: nearly all actives have a fitted effect of over 70% in size; note: potency is the fitted concentration of half-maximal effect
# [3] = target: Rap guanine nucleotide exchange factor 3 (Homo sapiens) (UniProt O95398); test: Confirmatory qHTS for antagonist of cAMP-regulated guanine nucleotide exchange factor 3 (EPAC1) (AID 1645880); note: nearly all actives have a fitted effect of over 55% in size; note: potency is the fitted concentration of half-maximal effect
# Outline: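 Nucleotide exchange uses 100 nM EPAC1, 250 nM RAP1B-BODIPY-GDP and 50 uM GDP, with compounds in a concentration-titration series. After 5 min at room temperature, fluorescence (480 nm ex/540 nm em) is read every 5 min for 30 min. Data are normalized to control ATA and DMSO.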
# [4] = target: Rap guanine nucleotide exchange factor 3 (Homo sapiens) (UniProt O95398); test: Confirmatory qHTS for agonist of cAMP-regulated guanine nucleotide exchange factor 3 (EPAC1) (AID 1645881);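 note: EPAC1 catalysed release of BODIPY-GDP from Rap1B seen as fluorescence loss; nearly all actives have a fitted effect of over 75% in size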
# [5] = target: Rap guanine nucleotide exchange factor 4 (Homo sapiens) (UniProt Q8WZA2); test: Confirmatory qHTS for agonist of cAMP-regulated guanine nucleotide exchange factor 4 (EPAC2) (AID 1645884);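 note: nucleotide exchange releases bodipy-GDP from Rap1 and this lowers its fluorescence; nearly all actives have a fitted effect of over 65% in size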
# [6] = target: Rap guanine nucleotide exchange factor 4 (Homo sapiens) (UniProt Q8WZA2); test: Confirmatory qHTS for antagonist of cAMP-regulated guanine nucleotide exchange factor 4 (EPAC2) (AID 1645885); note: nearly all actives have a fitted effect of over 25% in size
# Sequence of Rap guanine nucleotide exchange factor 4 (Homo sapiens) (Q8WZA2 whole entry, looked up): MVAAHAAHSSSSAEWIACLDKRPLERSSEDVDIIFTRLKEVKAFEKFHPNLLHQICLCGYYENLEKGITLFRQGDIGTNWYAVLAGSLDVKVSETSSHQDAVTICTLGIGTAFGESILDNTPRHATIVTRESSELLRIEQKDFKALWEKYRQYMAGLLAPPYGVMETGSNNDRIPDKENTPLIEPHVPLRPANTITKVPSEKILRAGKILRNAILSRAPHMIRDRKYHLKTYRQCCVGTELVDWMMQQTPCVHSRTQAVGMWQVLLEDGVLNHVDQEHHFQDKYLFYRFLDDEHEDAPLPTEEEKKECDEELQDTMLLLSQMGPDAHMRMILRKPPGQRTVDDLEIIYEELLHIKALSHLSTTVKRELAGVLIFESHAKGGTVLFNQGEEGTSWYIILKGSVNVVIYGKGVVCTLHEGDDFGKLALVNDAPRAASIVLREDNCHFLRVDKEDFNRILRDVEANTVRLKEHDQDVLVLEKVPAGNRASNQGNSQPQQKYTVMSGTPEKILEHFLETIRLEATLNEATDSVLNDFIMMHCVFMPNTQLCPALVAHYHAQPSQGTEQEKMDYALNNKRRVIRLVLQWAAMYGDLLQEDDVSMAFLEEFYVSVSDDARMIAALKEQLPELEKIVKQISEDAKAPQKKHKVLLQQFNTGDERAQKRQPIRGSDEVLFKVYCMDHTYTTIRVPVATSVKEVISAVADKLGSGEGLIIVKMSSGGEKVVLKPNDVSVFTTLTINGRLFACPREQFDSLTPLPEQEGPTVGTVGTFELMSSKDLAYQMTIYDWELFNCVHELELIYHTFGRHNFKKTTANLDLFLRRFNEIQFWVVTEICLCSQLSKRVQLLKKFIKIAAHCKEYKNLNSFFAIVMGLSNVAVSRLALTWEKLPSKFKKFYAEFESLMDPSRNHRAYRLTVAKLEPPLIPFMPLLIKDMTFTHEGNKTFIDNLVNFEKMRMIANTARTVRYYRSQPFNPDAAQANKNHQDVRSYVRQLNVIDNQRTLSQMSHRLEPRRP
# Sequence of Rap guanine nucleotide exchange factor 3 (Homo sapiens) (O95398 whole entry, looked up): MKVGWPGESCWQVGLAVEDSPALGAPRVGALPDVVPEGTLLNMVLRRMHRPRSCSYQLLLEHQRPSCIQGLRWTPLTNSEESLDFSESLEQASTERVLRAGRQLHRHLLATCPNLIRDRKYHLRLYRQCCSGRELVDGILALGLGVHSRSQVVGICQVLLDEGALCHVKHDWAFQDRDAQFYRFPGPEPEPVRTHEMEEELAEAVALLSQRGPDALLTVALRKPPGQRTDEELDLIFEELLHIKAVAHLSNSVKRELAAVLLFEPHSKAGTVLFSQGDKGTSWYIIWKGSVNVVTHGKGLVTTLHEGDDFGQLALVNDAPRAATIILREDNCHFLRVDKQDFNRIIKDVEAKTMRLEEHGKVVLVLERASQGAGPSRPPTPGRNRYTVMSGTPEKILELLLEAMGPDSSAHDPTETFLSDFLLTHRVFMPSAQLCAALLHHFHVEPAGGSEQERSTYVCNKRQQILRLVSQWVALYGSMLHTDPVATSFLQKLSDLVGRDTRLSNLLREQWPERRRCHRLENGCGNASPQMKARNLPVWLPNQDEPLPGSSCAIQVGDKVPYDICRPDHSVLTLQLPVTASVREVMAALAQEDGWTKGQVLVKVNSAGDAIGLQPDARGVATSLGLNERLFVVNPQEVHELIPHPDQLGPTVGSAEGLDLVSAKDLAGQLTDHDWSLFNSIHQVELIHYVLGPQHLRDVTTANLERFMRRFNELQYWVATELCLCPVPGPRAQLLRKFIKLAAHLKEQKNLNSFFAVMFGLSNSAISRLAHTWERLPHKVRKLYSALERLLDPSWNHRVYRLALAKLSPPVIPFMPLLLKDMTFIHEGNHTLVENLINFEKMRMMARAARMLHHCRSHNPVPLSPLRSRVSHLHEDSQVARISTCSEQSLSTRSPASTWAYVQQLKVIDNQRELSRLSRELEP
smiles,measurement,setting,value
N#Cc1ccc(Oc2ccc3c(c2)COB3O)cc1,Potency,[1],5.9 µM (active)
same,Potency,[2],6.61 µM (active)
CN(C)CCCNC(=O)c1ccc(-c2cc(O)c3ncccc3c2)cc1,Potency,[1],9.2 µM (active) and 10.5 µM (active)
same,Potency,[2],10.3 µM (active) and 9.34 µM (active)
CN(C)S(=O)(=O)c1ccc2c(c1)C(=Cc1cc3c([nH]1)CCCC3)C(=O)N2,Potency,[2],2.95 µM (active)
Cc1ccc(NC(=O)c2ccc(CN3CCN(C)CC3)cc2)cc1Nc1nc(-c2cccnc2)cs1,Potency,[1],14.6 µM (active) and 14.8 µM (active)
same,Potency,[2],18.4 µM (active) and 14.8 µM (active)
CN1CCN(c2ncc(-c3cc(Cl)cc(Cl)c3Cl)c(N)n2)CC1,Potency,[2],18.6 µM (active)
CCCCCCCCCCCCCCCC(=O)O[C@H]1[C@@H](O)[C@@H](O)[C@@H]([C@H](NC(=O)[C@@H]2C[C@@H](CCC)CN2C)[C@H](C)Cl)O[C@@H]1SC,Potency,[2],inactive
O=c1cc(-c2ccc(O)c(O)c2)oc2cc(O)cc(O)c12,Potency,[1],10.5 µM (active)
same,Potency,[2],9.34 µM (active)
same,Potency,[3],6.27 µM (active) and 5.77 µM (active) and 7.57 µM (active)
same,Potency,[4],inactive
same,Potency,[5],inactive
same,Potency,[6],inactive
CN1CCc2c(n(Cc3ccc(C(=O)NO)cc3)c3ccccc23)C1,Potency,[1],18.3 µM (active) and 16.6 µM (active)
same,Potency,[2],14.5 µM (active) and 18.6 µM (active)
O=C(Nc1cccc(Cl)c1)Nc1ncc(CCNc2ncnc3ccsc23)s1,Potency,[1],1.86 µM (active)
same,Potency,[2],0.0295 µM (active)
COc1cccc(OC)c1-c1cc(C(=O)NC2(C(=O)O)C3CC4CC(C3)CC2C4)nn1-c1ccnc2cc(Cl)ccc12 (stereo not drawn),Potency,[2],inactive
Cc1ccc2c(=O)c3cccc(CC(=O)O)c3oc2c1C,Potency,[1],inactive
same,Potency,[2],inactive
Nc1ccn([C@@H]2O[C@H](CO)[C@@H](O)[C@H]2O)c(=O)n1,Potency,[2],inactive
CN1C(=O)C(Cc2c[nH]c3ccccc23)NC1=S (stereo not drawn),Potency,[1],inactive
same,Potency,[2],inactive
COc1cc2c(cc1Cc1cccc(Cl)c1F)c(=O)c(C(=O)O)cn2[C@H](CO)C(C)C,Potency,[1],7.42 µM (active)
same,Potency,[2],5.25 µM (active)
CCOC(=O)[C@@H](N)CCC(=O)N[C@@H](CSCc1ccccc1)C(=O)N[C@@H](C(=O)OCC)c1ccccc1,Potency,[1],20.9 µM (active)
same,Potency,[2],16.6 µM (active)
Cc1ccc2c(c1)C(=O)[C@]1(O)CCN(c3ccccc3)C1=N2,Potency,[2],23 µM (active)
COc1cc(F)c(C(C)C)cc1-c1ccc(C(F)(F)F)cc1CN1C(=O)O[C@H](c2cc(C(F)(F)F)cc(C(F)(F)F)c2)[C@@H]1C,Potency,[2],inactive
O=C(NC[C@H](O)CO)c1ccncc1Nc1ccc(I)cc1F,Potency,[2],16.6 µM (active)
CCCCC(C)(C)[C@H](O)C=C[C@H]1[C@H](O)CC(=O)[C@H]1CC=CCCCC(=O)O,Potency,[1],inactive
same,Potency,[2],inactive
NC(=O)c1ccc(N(C(N)=O)c2c(F)cccc2F)nc1-c1ccc(F)cc1F,Potency,[1],inactive
same,Potency,[2],inactive
CCCCC(F)(F)[C@@]1(O)CC[C@H]2[C@H](CC(=O)[C@@H]2CCCCCCC(=O)O)O1,Potency,[2],inactive
CCCCc1ccc(NS(=O)(=O)c2ccc(C)c(C(=O)N3CCN(c4cccc(C)c4C)CC3)c2)cc1,Potency,[2],inactive
COc1ccc(-c2nc3ccc(C4=NNC(=O)CC4C)cc3[nH]2)cc1 (stereo not drawn),Potency,[1],9.44 µM (active) and 14.8 µM (active)
same,Potency,[2],5.96 µM (active) and 11.8 µM (active)
CC(C)C[C@@H](N)[C@H](O)C(=O)N[C@H](C(=O)N[C@H](C(=O)N[C@@H](CC(=O)O)C(=O)O)C(C)C)C(C)C,Potency,[1],inactive
same,Potency,[2],inactive
CCC(C)SSc1ncc[nH]1 (stereo not drawn),Potency,[1],9.34 µM (active)
same,Potency,[2],8.33 µM (active)
COc1cc2nccc(Oc3ccc(NC(=O)Nc4ccc(F)cc4F)c(F)c3)c2cc1OC,Potency,[2],2.35 µM (active)
Cc1cc2nc3c(=O)[nH]c(=O)nc-3n(CC(O)C(O)C(O)CO)c2cc1C (stereo not drawn),Potency,[1],inactive
same,Potency,[3],inactive
same,Potency,[6],inactive
